Compound activity: PubChem BioAssay, National Center for Advancing Translational Sciences (NCATS)
The full list was thinned out, with hits kept by preference.
Pf Dd2 inh: Plasmodium falciparum Dd2 growth inhibition | hit rate 4.3% among 120,000 | Potency, µM (doses to about 28.9 µM), most hits filed as inhibitors | P. falciparum Dd2 growth, SYBR Green, 72 h | AID 1347417; active means well fitted inhibition curve with a large enough effect; further: nearly all actives have a fitted effect of over 65% in size
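Infected erythrocytes (Dd2, 0.3% parasitemia, 2.5% hematocrit final) are added to compound in RPMI-1640/Albumax II medium, grown 72 h at 37C in low oxygen, then lysed with saponin/Triton-X containing SYBR Green and read by fluorescence.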
A number is an active result; – = inactive.

SMILES | Pf Dd2 inh
C=CCNC(=O)c1ccc2cncn2c1 | –
CCn1c(C2CCN(C(=O)CCNC(=O)c3ccc(F)cc3)CC2)n[nH]c1=O | –
Cc1cc(-c2cc3c(cn2)CN(Cc2ccc4[nH]ccc4c2)CCN3)ccn1 | –
COc1ccccc1-c1ccnc(-c2nnc(C)n2Cc2ccccc2)c1 | –
Cc1ccc(C(=O)N2CCN(c3cc(C(F)(F)F)nc(C)n3)CC2)cc1 | –
CCc1ccc(C2c3c(-c4ccccc4)n[nH]c3C(=O)N2c2ccc(C(=O)O)cc2)cc1 (stereo unspecified) | –
CCc1ccc(C2c3c(-c4ccccc4O)n[nH]c3C(=O)N2Cc2ccncc2)cc1 (stereo unspecified) | 8.91µM
CCN1CCC2(CCC1=O)CN(Cc1nc3c(cnn3C)c(=O)[nH]1)CCN2C (stereo unspecified) | –
CCS(=O)(=O)c1ncc(CN(C)Cc2ccc3nonc3c2)n1CCc1ccccc1 | –
O=C(Nc1ccc(-c2nnc3n2CCCC3)cc1)Nc1ccccc1Br | –
O=C(c1nnc(CN2CCOCC2)n1Cc1ccccc1)N1CCC[C@@H]1c1ccc(Br)cc1 | –
COCCNC(=O)C1COC2(CCN(C(=O)c3cccs3)CC2)N1C(=O)c1ccccc1 (stereo unspecified) | –
COC(=O)CNC(=O)C1c2ccccc2C(=O)N(Cc2ccccc2)C12CCCC2 (stereo unspecified) | –
COc1cc(NC(=O)Cn2cccc2-c2nc(-c3ccc(OC)c(F)c3)no2)cc(OC)c1 | –
CC(=O)c1ccc(N2CCN(C(=O)CCCn3c(=O)[nH]c4ccsc4c3=O)CC2)cc1 | –
CCOc1cc(=O)n2c(c1C(=O)Nc1cccc(F)c1)CCCC2 | –
Cc1cc(C)n(C)c(=O)c1C(=O)NC1CCCc2nc(-c3ccccc3)ncc21 (stereo unspecified) | –
CCN1c2cc(C(=O)N3CCN(c4ccccn4)CC3)ccc2C(=O)N2CCCCC21 (stereo unspecified) | –
O=C(c1cc(F)ccc1F)N1CCC(Cc2nc(-c3ccccc3)no2)CC1 | –
CCc1ccc(CSc2nc(-c3ccccc3F)nc3c2Cc2c(CO)cnc(C)c2O3)cc1 | 10µM
O=C1CCNCCCCCCN1 | –
O=C(C[C@@H]1C[C@H]2O[C@H](CNC3CCNCC3)[C@@H](O)[C@H]2O1)N1CCC(F)(F)C1 | –
Cc1ccc(NC(=O)Cn2ccn3nc(-c4ccccc4)c(CO)c3c2=O)c(C)c1 | –
COC1C(=O)N(c2cccc(F)c2)C12CCN(Cc1ccc(F)cc1F)CC2 (stereo unspecified) | 10µM
CC(C)NC(=O)c1ccc(CC2CCN(C)CC2)cc1 | –
SMILES | Pf Dd2 inh
Cc1ccc(Cn2c(C(=O)O)c(CNC3CCCC3)c3ccc(C)cc32)cc1 | –
O=C(Nc1cc(F)cc(F)c1)c1cnc(-c2ccc(F)cc2)nc1-c1ccncc1 | 10µM
COc1ccccc1CC(=O)N1CCC2(CC1)NC(=O)N(c1ccccc1)N2 | –
O=C1N2CCCC2CN1C1CCN(Cc2ccccn2)CC1 (stereo unspecified) | –
CC(=O)NCCC(=O)N1Cc2ccccc2CC2(CCCN2CC2CCNCC2)C1 (stereo unspecified) | –
CC(C)(CC(=O)O)CC(=O)N1Cc2[nH]cnc2C[C@H]1c1nc(-c2ccncc2)no1 | –
COc1cc(NC(=O)CSc2ncccc2C(=O)OC(C)C)cc(OC)c1 | –
Cc1cncc(C(=O)N2CCOc3c(O)cc(-c4nc5ccccc5s4)cc3C2)c1 | 7.94µM
O=C(Nc1cccn2nc(C3CCC3)nc12)c1cccc(C(F)(F)F)c1 | 4.5µM
FC(F)(F)c1ccc(O[C@H]2COCCN(Cc3cccnc3)C2)nc1 | –
O=c1c2oc3ccccc3c2n(Cc2cccc(Cl)c2)c(=O)n1Cc1ccc2c(c1)OCO2 | 10µM
Cc1ccccc1Oc1ncccc1CNC(=O)CCn1cnnc1 | –
CC(=O)Nc1ccc(NC(=O)C2CCN(c3cnccn3)CC2)cc1 | –
CC(C)CCNC(=O)c1cnc2n1CCN(Cc1ccc(C(C)C)cc1)CC2 | –
C[C@@H]1C(=O)O[C@H]2[C@H]1CC[C@@]1(C)Cc3sc(NS(=O)(=O)c4ccc(F)cc4)nc3[C@@H](C)[C@H]21 | –
COc1ccc(-c2noc(-c3cccn3CC(=O)Nc3ccc(F)cc3)n2)cc1F | 3.2µM
Cc1c(C(=O)Nc2ccccc2Cl)oc2ccc(S(=O)(=O)N3CCCCC3)cc12 | –
CCCCNC(=O)CC(c1cccc2c1OCO2)c1c[nH]c2c(CC)cccc12 (stereo unspecified) | 10µM
Cn1cnnc1-c1nn(C)c2c1CN(C(=O)c1n[nH]c(=O)c3ccccc13)CC2 | –
CC(C)CC(=O)Nc1cccc(-c2nc3ccccc3[nH]2)c1 | –
Cc1noc([C@@H]2CC(F)(F)CN2S(=O)(=O)c2ccc(F)cc2)n1 | –
O=C(CCn1cccn1)N1CCc2nn(Cc3ccccc3)c(=O)n2CC1 | –
CCn1ncc(C(=O)N2C[C@@H](COC)[C@H](c3nc(C4CC4)no3)C2)c1C | –
O=C(c1nnc(CN2CCN(CCO)CC2)n1-c1ccccc1)N1CCC[C@@H]1C(c1ccccc1)c1ccccc1 | –
CCn1ccc(C(=O)N2CCC3(CC2)CC(c2nc(C)no2)N(C)C3)n1 (stereo unspecified) | –
SMILES | Pf Dd2 inh
CCCn1cc(-c2ccncc2)cc1C(=O)N1CCN(c2ccccc2OC)CC1 | 4µM
Cc1coc2c(C)c3oc(=O)c(CC(=O)NCc4ccccc4)c(C)c3cc12 | –
COCc1cn(C[C@H]2C[C@@H](NC(=O)c3cc(C)n(C)n3)[C@H](O)[C@@H]2O)nn1 | –
NCc1cccc(-c2ccc3c(c2)C(=O)N2CC[C@H](NC(=O)c4cccc(F)c4)[C@H]2C(=O)N3)c1 | –
O=C(Nc1cccc(C(F)(F)F)c1)O[C@@H]1CO[C@H]2[C@@H]1OC[C@@H]2NS(=O)(=O)c1cccc2cccnc12 | –
CN1[C@@H](CCC(=O)N2CCC(O)CC2)CNC(=O)[C@@H]2[C@H]1CCN2Cc1ccc(S(C)(=O)=O)cc1 | –
COc1ccc(CN2CCCC(c3nn(-c4ccccc4)c(=O)[nH]3)C2)cc1 (stereo unspecified) | –
Cc1cnc(C(=O)N[C@@H]2CCC[C@@H]2C(=O)NCCc2ccc(Cl)cc2)cn1 | –
CC(C)c1ccc(Nc2c(-c3ccccn3)nc3ccccn23)cc1 | 4.47µM
O=C(c1ccncc1)N1CCC(c2nc(C3CCOCC3)no2)C1 (stereo unspecified) | –
O=C(c1ccccc1F)N1CCn2c(nn(-c3ccc(C(F)(F)F)cc3)c2=O)C1 | –
CC(C)CNc1ccc2c(n1)C(C)(C(=O)Nc1ccn(C)n1)CN(Cc1ccccc1)C2 (stereo unspecified) | –
COc1ccc(OC)c(NC(=O)Cn2c(C)cc3nc4n(c(=O)c32)CCCCC4)c1 | –
Cc1nc(C)c(C(=O)N2CC[C@H]3C(=O)NCCCCCCN(Cc4ccncc4)[C@@H]3C2)s1 | –
COc1ccc(NC(=O)c2cc(C3CC3)nc3c2c(C)nn3-c2ccccc2)cc1 | –
COc1cccc(CC(=O)N[C@H](Cc2ccccc2)C(=O)N2CCOCCNC(=O)CC2)c1 | –
Cc1ccccc1C(=O)N1CCC2(C1)C(=O)N(CCc1ccccc1)c1ccccc12 (stereo unspecified) | –
COc1cccc(NC(=O)c2cnn(-c3ccccc3)c2-n2cccc2)c1 | –
